Screening data as filed in PubChem BioAssay.
CHO-K1 Ca PAM: M1 PAM counterscreen hit in parental CHO-K1 cells; activation, % at 3 µM; hit rate 0.02% among 360,000; ATP EC20, Fluo-8 calcium fluorescence; 0% at ATP EC20, 100% at ATP max;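 active = activation above the run cutoff, the mean activation of all test compounds plus 3 SD, cut at about 40% in these data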;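 note: peak over basal fluorescence ratio in a 140 s read after ATP addition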
CHRM1 PAM: human CHRM1 positive allosteric modulation. CHO-K1 hM1, Fluo-8 calcium fluorescence, ACh EC20; 0% = ACh EC20, 100% = maximal ACh. hit rate 0.088% among 360,000. activation, % at 3 µM. P11229; in the data active = activation above about 19%, passing the limit was not always enough
Target sequence (P11229 whole entry, looked up): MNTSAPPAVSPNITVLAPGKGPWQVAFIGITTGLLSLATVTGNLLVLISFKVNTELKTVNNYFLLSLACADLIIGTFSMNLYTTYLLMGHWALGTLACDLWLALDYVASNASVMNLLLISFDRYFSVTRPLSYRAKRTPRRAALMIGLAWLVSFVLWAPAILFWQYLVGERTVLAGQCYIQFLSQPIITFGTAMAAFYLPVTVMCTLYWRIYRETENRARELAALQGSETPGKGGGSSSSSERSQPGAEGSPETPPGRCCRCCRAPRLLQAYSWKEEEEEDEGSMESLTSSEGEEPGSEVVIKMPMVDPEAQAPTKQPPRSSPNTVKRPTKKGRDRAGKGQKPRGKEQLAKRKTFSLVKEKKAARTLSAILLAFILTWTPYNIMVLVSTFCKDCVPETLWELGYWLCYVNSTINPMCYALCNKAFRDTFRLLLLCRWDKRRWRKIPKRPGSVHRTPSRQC
CHO-K1 Ca ag: counter-screen for M1 agonists: effect in parental CHO-K1 cells. Fluo-8 calcium fluorescence; scaled to maximal ATP response, vehicle zero. activation, % at 3 µM. hit rate 0.48% among 360,000. AID 602248; in the data active = activation above about 15%;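 note: untransfected CHO-K1 host cells lacking M1 receptor as counterscreen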
CHO-K1 Ca antag: nonselective inhibitor or artifact in parental CHO-K1 cells | ATP-induced calcium, Fluo-8 fluorescence | inhibition, % at 3 µM | hit rate 0.6% among 360,000 | AID 602250;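 active = inhibition above a per-plate cutoff, the plate's mean sample inhibition plus 3 SD, cut at about 24% in these data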;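 note: 0% = DMSO plus EC80 ATP and 100% = DMSO alone without ATP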
CHRM1 antagonist: human CHRM1 antagonism | P11229 | CHO-K1 hM1, Fluo-8 calcium fluorescence, ACh EC80 antagonist | inhibition, % at 3 µM | hit rate 1.3% among 360,000;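 active = percent inhibition above its own plate's cutoff, namely the mean of that plate's compound wells plus 3 SD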;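 note: peak over basal fluorescence ratio during 140 s after agonist addition; 0% = ACh EC80 plus DMSO and 100% = DMSO alone without agonist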
M1 ag: agonists of human M1 muscarinic receptor; P11229; CHO-K1 hM1, Fluo-8 calcium fluorescence, agonist mode; 0% DMSO, 100% acetylcholine EC100; activation, % at 3 µM; hit rate 0.33% among 360,000; AID 588814;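 active = activation above the run's mean compound activation plus 3 SD, cut at about 16% in these data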;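 note: peak over basal fluorescence ratio within a 140 s kinetic read after compound addition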
* marks the source's active call; other numbers are inactive results; . = no result shown. Most compounds without a hit are left out; they make up all but 2.3% or so of the library.

SMILES	CHO-K1 Ca PAM	CHRM1 PAM	CHO-K1 Ca ag	CHO-K1 Ca antag	CHRM1 antagonist	M1 ag
Cc1cccc(CN2C(=O)/C(=C\c3ccc(C(=O)NCCN4CCOCC4)cc3)Sc3ccccc32)c1	17	-11	7	-1	33*	1
CCn1c(=O)c(C(=O)CN2CCCc3ccccc32)c(N)n(Cc2ccccc2)c1=O	2	-10	0	14	22*	-6
CC(C)=CCCC(C)NC(=O)NC1CCCCC1 (stereo not drawn)	-9	2	0	25*	.	-3
O=S(=O)(c1cc(F)ccc1F)N1CCN(c2ccccn2)CC1	12	1	1	6	-4	-7
CC(=O)c1ccc(N2CCN(S(=O)(=O)c3cccc4nsnc34)CC2)cc1	-17	1	0	24*	8	-2
Cc1ccc(-n2c(Cc3cccs3)nnc2SCC(=O)Nc2ccc(S(N)(=O)=O)cc2)cc1	-8	12	0	25*	7	-1
Cc1ccc(S(=O)(=O)N2CCC(C(=O)OCCOc3ccccc3)CC2)cc1C	-4	-16	1	6	19*	-3
Cc1ccc(C(=O)N[C@@H](Cc2ccccc2)C(=O)N2CCC3(CC2)NCCc2[nH]cnc23)cc1C	0	-20	1	-7	47*	-6
CC(=O)N1CC(c2ccccc2)C(c2ccc(Cl)cc2)=N1 (stereo not drawn)	11	6	0	-5	-6	-10
Nc1nc(N)c2cc([N+](=O)[O-])ccc2n1	22	5	1	-21	-12	1
O=C(NC(=S)Nc1cccnc1)c1cc2ccccc2o1	6	7	2	1	-8	-4
CC1(C)CC(=O)C(C=NCCN2CCOCC2)=C(O)C1	19	4	0	-15	-27	-2
COc1ccc(Nc2c3c(nc4ccccc24)CCC3)cc1	8	22	1	-7	-20	-8
c1ccc(CN2CCN(c3ncccn3)CC2)cc1	-16	-1	0	2	13	-6
CCOC(=O)N1CCN(C(=O)c2cc(COc3ccc4ncccc4c3)on2)CC1	-13	-4	4	25*	5	4
COc1ccccc1NC(=O)Cn1nnc(-c2ccccc2NS(=O)(=O)c2ccccc2)n1	-6	-9	9	28*	24	-2
COc1cc(-c2coc3c(C(=O)NCc4ccc(OC)c(OC)c4)cccc23)ccc1O	-7	-16	15*	-4	30*	7
COc1ccc(Nc2c3ccccc3nc3ccccc23)cc1	13	2	16*	9	-9	-8
C[N+]1(CC(=O)OCCCc2ccccc2)CCCCC1	4	-11	1	-12	19	-8
CC(=O)c1c(C)[nH]c(C(=O)OCC(=O)Nc2cccc(S(=O)(=O)N(C)C)c2)c1C	1	9	0	-7	-11	-4
CCOC(=O)c1c(C)oc2ccc(NS(=O)(=O)c3ccc(C(=O)O)cc3)cc12	0	-9	-1	8	14	-5
CN1C(=O)c2ccc(N3CCCC3)cc2C1=O	6	-7	4	-19	2	-7
O=C(Nc1ccc(Cl)cc1)c1cc2c(cc1O)[nH]c1ccccc12	-15	-6	16*	29*	25	3
COC(=O)C1CCN(C(=O)C2CCN(C(=O)[C@@H](NS(=O)(=O)c3ccc(C)cc3)C(C)C)CC2)CC1	2	6	0	-6	-16	-1
O=C(Nc1cc(=O)c2ccccc2o1)N1CCCCC1	15	5	3	3	8	-1
SMILES	CHO-K1 Ca PAM	CHRM1 PAM	CHO-K1 Ca ag	CHO-K1 Ca antag	CHRM1 antagonist	M1 ag
CCC(NC(=O)c1cc(COc2cc(C)c(Cl)c(C)c2)on1)c1ccncc1 (stereo not drawn)	2	5	17*	3	12	13
CCN(CC)CCNC(=O)c1ccc(NC(=O)c2cn(-c3ccc(F)cc3)nc2-c2cccc(OC)c2)cc1	14	-31	1	-11	99*	-11
O=C(NCc1cc([N+](=O)[O-])ccc1O)c1cccc(NS(=O)(=O)c2ccccc2)c1	1	2	2	-3	-1	-3
Cc1ncc(CN2CCCCC2C(=O)Nc2ccc(Oc3ccccc3)nc2)cn1 (stereo not drawn)	-22	-5	0	7	10	-5
CSCc1ccc(C(=O)NC(C)c2cnn(-c3ccccn3)c2C)o1 (stereo not drawn)	5	3	1	-10	-4	-4
CCN(CC(=O)Nc1ccc(NC(C)=O)cc1)C(=O)c1c(C)nn(-c2ccc(F)cc2)c1Cl	-10	-12	4	-7	30	-3
O=c1c2c(-c3ccccc3)csc2nc2c3ccccc3c(NCCN3CCOCC3)nn12	16	-26	2	-12	92*	-7
O=C(C[n+]1ccc(C(=O)NCc2ccccc2)cc1)c1ccc(Cl)cc1	-6	4	0	-5	-3	-6
O=[N+]([O-])c1ccc2cn[nH]c2c1	-10	1	2	35*	-19	0
CCCCn1nc(CC(=O)NCCN(CC)CC)c2ccccc2c1=O	-8	11	0	-13	-13	-8
COc1ccc(C(=O)C2CCCN(C/C=C/c3ccccc3OC)C2)c(OC)c1 (stereo not drawn)	-11	-28	0	12	51*	-10
Cc1ccc(NC(=O)Nc2cccc([N+](=O)[O-])c2)cc1F	13	-16	15*	17	26	1
CN(CCCNC(=O)c1cccc(N2CCCC2=O)c1)c1ccccc1	-4	-14	1	5	30*	-6
Cc1cccc(CC(=O)NCCS(=O)(=O)N2CCN(c3ccccc3)CC2)c1	-14	17	1	15	-12	10
Cc1ccc(N2CC(O)(c3cccs3)[N+]3=C2CCCC3)cc1 (stereo not drawn)	-9	-22	0	-13	40*	-8
COc1ccc(C(=O)C2CCCN(Cc3ccc4nonc4c3)C2)cc1F (stereo not drawn)	13	-11	2	-13	14	-5
CCCCCOc1ccc(Br)cc1CSC(=N)N	3	-13	6	24*	24*	-1
CC1(C(=O)NC(=S)NNC(=O)c2ccncc2)CCCCC1	1	-9	28*	5	2	39*
COc1ccc(-c2cc3c(=O)n(CC(=O)NCc4ccccc4F)ncn3n2)cc1	6	-12	4	26*	10	0
C=CCn1c(N2CCCC2)nc2c1c(=O)[nH]c(=O)n2C	13	3	0	-19	-14	-2
